Assay results reported in PMC12136788.
Where a chain is given by its changes, count along the chain named. The full ranking holds about 24,000 sequences; the median of “enrichment r” is about 0.99, and the highest 2% start at about 3.7. Many of the other results were omitted from the sample, so the highest values are more common in it than they were.

B1: chr6:36760027:36760028:-_ENSMUSG00000029838_ENSMUST00000101534|mus_hu|FALSE|FALSE (ssRNA)
RNA: GGGAGUUCUACAGUCCGACGAUCGUACCCGGCUCGCUGCAGCUCCUGCUUGGGCCGCUGCUGCUCUCCCCGCCUUCUGGACGGAUGACUCACUGGUCUCUUUCUUCCCCUCUCUCCACUUUGGAUUUUCCUCUGCUCUGGGGCCAACAGAGGAUUGAGCAUCA
B2: chr5:37680062:37680063:+_ENSMUSG00000029121_ENSMUST00000031004|mus_hu|mus_mus_mus_hu_False|8_38 (ssRNA)
RNA: GGGAGUUCUACAGUCCGACGAUCUUUGGGUGUAGCUGGUACCUCGUACACAGGACCGUCAUACAUGCCCCUGGAAACCCCUUGCAAUCCAAAAACCUUGCUUCUGAUUUUGACGCGCUGGUACAGGUGCUCUGGGAACGCCUUCAACAGAGGAUUGAGCAUCA
B3: chr18:54424204:54424205:+_ENSG00000091157_ENST00000357574|hu_mus|FALSE|FALSE (ssRNA)
RNA: GGGAGUUCUACAGUCCGACGAUCCCAGGCGUGGAGACAGGACAUGAAUAAUUUUGCGGUAUCCAUAGUAAGGUUGUAUUCUAGUAGGGUCAGUGGCUUGGACUUGCUGGCCCGGUACUCAGGGUCACUAUCCUCCCUGCUCUGCAACAGAGGAUUGAGCAUCA
B4: 95985174_95988629_161_5pUTR_ENSMUSG00000038486_ENSMUST00000035371|mouse|control|control (ssRNA)
RNA: GGGAGUUCUACAGUCCGACGAUCGGCUAAACUGAGGAUCCAAGAUAUUUCAGGGAGGGCUGCCUAUUUUUCUUCUGAGAGGCUCUGAAGACCUGAGCUUGGUUCCCCGGGUCAGGGAGUCCCCGGGUGAGGGAGGGGGUCCAGCAACAGAGGAUUGAGCAUCA
B5: chr8:35203877:35203878:-_ENSMUSG00000031513_ENSMUST00000033910|mus_hu|motif|central (ssRNA)
RNA: GGGAGUUCUACAGUCCGACGAUCGGAAGGGCACAUCCAAGCAUCAAAAACAUCAGUCCGAUUGCUCCUCCAAAGGACAAACGGAUCAAAGCUUUGAUGCCUGCCAUGGCGGUGACGUCGCUCCUGGCUCCACGACCCGAGGCGCAACAGAGGAUUGAGCAUCA
B6: chr7:54823571:54823572:-_ENSG00000132432_ENST00000352861|hu_mus|hu_hu_hu_mus_False|98_98 (ssRNA)
RNA: GGGAGUUCUACAGUCCGACGAUCUCCCAUGAUAGCAAAUCCUAUUGCUGUAGCCAUGGCAAUCUUCUGGAAUUCUUUUCUGUCGGGUUUGGUGCAUCUUUUAACCAGCCGAAUUGAGUCCUUUACAAACUGCCGGCUGGGCUCCAACAGAGGAUUGAGCAUCA
B7: 80410323_80421071_410_CDS_ENSMUSG00000027002_ENSMUST00000028386|mouse|control|control (ssRNA)
RNA: GGGAGUUCUACAGUCCGACGAUCCACAGCAGAUUCCAGGUUUUUGUCAAUAAGGUAGGAGGGUUUAGCCUUGGGGUCGCCACAUGCCUUCUUGAUGUUGUAGAGGCGCGUGAGCAUGCCGACGCCCCGGUCGUUGAGGAUGGUCAACAGAGGAUUGAGCAUCA
B8: chr7:75932113:75932114:+_ENSG00000106211_ENST00000248553|hu_hu|hu_hu_hu_mus_False|8_88 (ssRNA)
RNA: GGGAGUUCUACAGUCCGACGAUCCUGCGACCACUCAUCGGGCAACCGGGGCAGCCCGAAAGCUUGAUCGAAGAGGCGGCUGUGUGCAGGGUACCAGUCCCGGAAUGGUUCCCAGCUCGGGCUCCGCAGCGAGAAGGAGGGCACCAACAGAGGAUUGAGCAUCA
B9: chr2:25961539:25961540:-_ENSG00000143970_ENST00000336112|hu_mus|FALSE|FALSE (ssRNA)
RNA: GGGAGUUCUACAGUCCGACGAUCGAGUAAUGGAAAGCCUGCUCAUAACAAACCAUUUAACCCAAGAGCUCAUGAAACUUUAAGAGGAGGAAAGCAGCAUAGAGCAAUCAGAAUGGUAACUGAAGGGACCGUUCUAUGUAGGACCAACAGAGGAUUGAGCAUCA
B10: chr7:149838072:149838073:-_ENSMUSG00000048583_ENSMUST00000000033|mus_mus|FALSE|FALSE (ssRNA)
RNA: GGGAGUUCUACAGUCCGACGAUCGAUCACUGCUCCCGUUAUGUAGGGAAUGGGUACAAUUGAUUAUGAGCGCAUAAAAAGCUAAGGAGGGAUUAAAAAAAAAAGGAAAAAACCGGCCCCAGAAAUAAAAAGAGGGGAAUAGAUCAACAGAGGAUUGAGCAUCA
B11: chr7:149838072:149838073:-_ENSMUSG00000048583_ENSMUST00000000033|mus_mus|motif|central (ssRNA)
RNA: B10 RNA with U82G, A83G
B12: chr3:94910677:94910678:-_ENSMUSG00000028126_ENSMUST00000107236|mus_mus|motif|central (ssRNA)
RNA: GGGAGUUCUACAGUCCGACGAUCACUUGAGCCGGGCCCCGGGAGUCCCGCGUCUCGGAUAGAACAAACCUAAAGGAAAACCGGGGCACCUGAGGUGCCCCCAAAAGCGAAUGCCCCCCCUCCCUCACCUCCCCAGCCACUGCCCAACAGAGGAUUGAGCAUCA
B13: chr2:47388980:47388981:-_ENSG00000143933_ENST00000272298|hu_mus|hu_hu_hu_mus_True|8_68 (ssRNA)
RNA: GGGAGUUCUACAGUCCGACGAUCUUCAUCUGUUAACUUCUCGCCAAGGUUUGUCAUCACAUGGCGAAGUUCUGCAGCACUAAUAUAGCCAUUGCCAUCCUUAUCAAACACACGGAAUGCUUCUCUAAUUUCUUCUUCACUGUCCAACAGAGGAUUGAGCAUCA
B14: 160109231_160113639_413_CDS_ENSG00000112096_ENST00000546260|human|control|control (ssRNA)
RNA: GGGAGUUCUACAGUCCGACGAUCAACUUCAGUGCAGGCUGAAGAGCUAUCUGGGCUGUAACAUCUCCUGGAAAACUCGGAACCGGUACAAAUACGAAGCGAGUUCUCCUCCACGGAGAGGCCCGUCCGUAUGGGGCCUGGCUCCAACAGAGGAUUGAGCAUCA

target: T1, UNK ZnF1-3 (human, UniProt Q9C0B0 31-174); assay: nsRBNS (natural sequence RNA bind-n-seq); RBNS binding buffer (assumed for nsRBNS): 25 mM Tris pH 7.5, 150 mM KCl, 3 mM MgCl2, 0.01% Triton X-100, 500 ug/ml BSA, 20 U/ml SUPERase-In, 4 C; UNK is unkempt and MSI1 is Musashi-1; names of the RNAs are library labels; protein concentration not given here; high values mean tight binding
T1 sequence: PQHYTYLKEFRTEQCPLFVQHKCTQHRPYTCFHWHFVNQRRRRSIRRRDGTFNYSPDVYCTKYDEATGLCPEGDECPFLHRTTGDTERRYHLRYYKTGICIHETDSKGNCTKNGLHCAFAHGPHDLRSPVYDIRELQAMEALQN

| Binder | binding signal [enrichment R] |
| --- | --- |
| B1 | 0.683 |
| B2 | 0.747 |
| B3 | 0.993 |
| B4 | 1.92 |
| B5 | 0.394 |
| B6 | 0.647 |
| B7 | 0.855 |
| B8 | 1.63 |
| B9 | 3.45 |
| B10 | 11 |
| B11 | 9.4 |
| B12 | 2 |
| B13 | 0.795 |
| B14 | 0.808 |
